TNAP Pi inh: blocks human TNAP phosphate release | P05186 | purified TNAP, pNPP, malachite green phosphate absorbance | inhibition, % at 20 µM | 21,000 tested, under 10 active
TNAP inh pNP: human TNAP inhibition, p-nitrophenol detection; AID 615; 21,000 tested, under 10 active; purified TNAP, pNPP hydrolysis, absorbance 405 nm; inhibition, % at 20 µM;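 also: 0% = DMSO only wells and 100% = 1 mM levamisole wells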
* hit, by the source's call. A selection follows.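 The calls were made as follows: active = inhibition above 50% at the 20 µM single-dose screen; inactive = the rest.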

SMILES | TNAP Pi inh | TNAP inh pNP
CC1(C)C(C=C(Cl)Cl)C1C(=O)N1CCN(c2ccccc2)CC1 (stereo unspecified) | 9 | 6
CCOC(=O)C1=C(N)OC2=C(C(=O)CC(C)(C)C2)C1c1ccccc1OCC#N (stereo unspecified) | 8 | 1
CCCOc1cc(C)c(S(=O)(=O)n2ccc(C)n2)cc1C | 0 | 0
CC(=O)Cc1nsc(NC(=O)c2ccc(COc3ccccc3)o2)n1 | -5 | -10
COc1cccc(-c2nc(N3CCN(Cc4ccccc4)CC3)c3ccccc3n2)c1O | 0 | 0
COC(=O)c1sc(=S)sc1C(=O)OC | -8 | 0
O=c1[nH]c(Cn2nnc(-c3ccccc3)n2)nc2scc(-c3ccccc3)c12 | 0 | 0
Cc1noc(C)c1CSCC(=O)OCc1nc2ccccc2c(=O)n1CC#N | 13 | 8
CN(C1CCCCC1)S(=O)(=O)Cc1ccccc1 | 0 | 0
Cc1c(-c2cccs2)[n+](=O)c2c(n1[O-])CCCC2 | 4 | 1
CC(C)Cn1c(N)c(C(=O)COC(=O)c2ccc3ccccc3n2)c(=O)n(C)c1=O | 14 | 4

Screening data: PubChem, Sanford-Burnham Center for Chemical Genomics
